Common to all, as to conditions: concentration: 1 μM, replicates: in singlicate; n = 1
The subject of assay [1] is MET.
Assay [2] relates to T1, MINK.
T1 construct: gene MINK1

The test system of assay [3] is MKK7.
Assay [4] relates to MKNK1.
Assay [5] deals with MKNK2.
For assay [6], the system named is T2, MLCK.
T2 construct: gene MYLK3

The subject of assay [7] is T3, MLK1.
T3 construct: gene MAP3K9

The test system of assay [8] is MLK2.
The subject of assay [9] is MLK3.
In assay [10] the test system is MRCKA.

Data on 18 compounds can be found in paper PMC5540273 (PLoS ONE, 2017).

Each structure is given as a SMILES string.
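Also: KINOMEscan kinase panel screen.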

For the compound `Cc1c(Cn2c(C)nn3c(=O)cc(N4CCO[C@H](C)C4)nc23)cccc1C(F)(F)F` [GSK2373690], the “%Inh” value in [1] stood at 0%; in [2], 0%; in [3] it was 0%; in assay [4], 3%; in assay [5] it was 9%; in assay [6], 9%. For the same compound, the “%Inh” value in assay [7] came out at 0%; in assay [8], 14%; in [9], 3%; in assay [10], 0%.

Consider `CN(C)c1cc(-c2ccc3c(N)n[nH]c3c2)nc(N)n1` [GSK2219329], for which the “%Inh” value in [1] stood at 0%; in [2], 0%; in assay [3], 0%; in assay [4], 0%; in assay [5] it was 9%; in [6], 0%. Moreover, the “%Inh” value in assay [7] stood at 3%; in assay [8], 0%; in assay [9], 3%; in assay [10] it was 0%.

Take `Cc1nnc(-c2ccc(C)c(-c3ccc(C(=O)O)cc3)c2)o1` [GW608005]: the “%Inh” value came out at 0% in assay [1]; 0% in assay [2]; 13% in assay [3]; 0% in assay [4]; 0% in [5]; 0% in assay [6]. Moreover, the “%Inh” value in assay [7], in assay [8], in [9] and in assay [10] was 0% in each case.

Turning to `COc1cc(Nc2nccc(N3CCC(NC(=O)C(C)c4ccc(Cl)cc4)C3)n2)cc(OC)c1OC` (stereo not drawn) [GSK1379757], the “%Inh” value in assay [1] amounted to 0%; in assay [2], 0%; in assay [3] it was 15%; in assay [4] it was 0%; in assay [5] it was 16%; in [6], 0%. Moreover, the “%Inh” value turned out to be 22% in assay [7], 0% in assay [8], 28% in assay [9] and 15% in assay [10].

As for `COC(=O)c1c(-c2ccccc2)c2cc(C)ccc2c(=O)n1Cc1ccccc1`, the “%Inh” value in assay [1], in assay [2], in assay [3], in [4], in assay [5] and in [6] was 0% throughout. In addition, the “%Inh” value in assay [7], in assay [8], in [9] and in assay [10] was 0% in each case.

Regarding `COC(=O)c1c(-c2ccccc2)c2cc(Br)ccc2c(=O)n1Cc1ccc(NC(=O)CCC(=O)O)cc1`, the “%Inh” value in [1] is reported as 18%; in assay [2], 0%; in [3], 0%; in [4], 0%; in [5], 0%; in assay [6], 0%. Further, the “%Inh” value in assay [7], in assay [8], in assay [9] and in assay [10] was 0% each time.

In the case of `CN1C(=O)C(Nc2cc(Cl)c(O)c(Cl)c2)=C(c2ccc(Cl)cc2)C1=O` [SB-404321], the “%Inh” value in assay [1] is reported as 0%; in assay [2], 0%; in assay [3] it was 0%; in assay [4], 38%; in assay [5], 19%; in assay [6] it was 0%. In addition, the “%Inh” value in assay [7] came to 0%; in [8] it was 0%; in assay [9] it was 0%; in assay [10] it was 5%.

On to `CCC(=O)c1c(-c2ccccc2)c2cc(Cl)ccc2c(=O)n1Cc1ccc(C(=O)O)cc1`, for which the “%Inh” value in [1], in [2], in assay [3], in assay [4], in assay [5] and in [6] was 0% throughout. Also, the “%Inh” value in [7], in assay [8], in [9] and in assay [10] was 0% throughout.

Regarding `O=C(Nc1ccc2c(c1)OCO2)NC1CCN(c2ccnc(NCc3ccc(F)cc3)n2)CC1` [GSK1379859], the “%Inh” value in assay [1], in [2], in assay [3], in [4], in [5] and in [6] was 0% each time. Also, the “%Inh” value in assay [7], in assay [8], in assay [9] and in [10] was 0% in each case.

In the case of `O=C(NCCNc1ccnc(Nc2ccc(F)cc2)n1)Nc1ccc2c(c1)OCO2` [GSK1379882], the “%Inh” value in [1] is 0%; in assay [2], 4%; in [3], 0%; in assay [4], 23%; in [5], 5%; in [6] it was 0%. Further, the “%Inh” value in assay [7] worked out at 0%; in assay [8], 0%; in [9] it was 0%; in assay [10] it was 9%.

Take `CCn1c(-c2ccoc2)nc2cnccc21` [SB-733887]: the “%Inh” value in [1] is 0%; in [2] it was 0%; in [3] it was 33%; in assay [4] it was 13%; in assay [5] it was 17%; in [6], 0%. In addition, the “%Inh” value was found to be 0% in assay [7], 0% in assay [8], 3% in [9] and 1% in assay [10].

For the compound `Fc1cccc(CSc2nnc(-c3ccc4c(c3)CCO4)o2)c1`, the “%Inh” value in assay [1] is listed as 10%; in [2] it was 5%; in [3], 6%; in [4], 3%; in [5], 4%; in assay [6] it was 7%. Besides, the “%Inh” value in assay [7], in assay [8], in assay [9] and in [10] was 0% each time.

For the compound `O=C(Nc1n[nH]c2nc(-c3ccccc3)c(Br)cc12)C1CC1` [SB-708998], the “%Inh” value is 0% in assay [1]; 6% in [2]; 0% in assay [3]; 7% in assay [4]; 1% in assay [5]; 21% in assay [6]. Further, the “%Inh” value is 0% in assay [7], 18% in assay [8], 22% in assay [9] and 0% in [10].

Take `Nc1ncnc2c1ncn2-c1cccc2ccccc12` [SKF-97184]: the “%Inh” value was 0% in assay [1]; 12% in assay [2]; 0% in assay [3]; 0% in assay [4]; 0% in assay [5]; 0% in [6]. Also, the “%Inh” value in assay [7] was determined as 0%; in assay [8], 19%; in assay [9], 0%; in [10] it was 0%.

`COc1ccc(-c2cc3c(C)nc(N)nc3n([C@H]3CC[C@H](OCCO)CC3)c2=O)cn1`: the “%Inh” value in [1] amounted to 0%; in [2] it was 1%; in [3], 0%; in [4] it was 0%; in assay [5], 0%; in assay [6] it was 17%. The “%Inh” value in assay [7] is 0%; in assay [8] it was 0%; in assay [9], 3%; in assay [10], 0%.

In the case of `CCn1c(-c2nonc2N)nc2ccccc21` [SB-693162/GW549034], the “%Inh” value in assay [1] came to 14%; in assay [2] it was 36%; in [3], 0%; in assay [4] it was 0%; in assay [5], 59%; in assay [6], 2%. The “%Inh” value in [7] was 0%; in assay [8], 10%; in assay [9], 0%; in assay [10], 0%.

Consider `OCCCNc1nccc(-c2c(-c3cccc(C(F)(F)F)c3)nn3cc(C(F)(F)F)ccc23)n1` [GW630813], for which the “%Inh” value in assay [1] is on record as 0%; in [2] it was 0%; in assay [3], 15%; in [4] it was 0%; in assay [5], 0%; in assay [6] it was 0%. The “%Inh” value in assay [7], in assay [8], in [9] and in assay [10] was 0% throughout.

On to `O=C(Nc1n[nH]c2cc(-c3ccccc3F)ccc12)C1CC1` [SB-733371], for which the “%Inh” value was determined as 0% in assay [1]; 69% in assay [2]; 10% in assay [3]; 0% in [4]; 18% in [5]; 29% in assay [6]. The “%Inh” value was determined as 0% in assay [7], 5% in [8], 0% in assay [9] and 0% in assay [10].
